{"source": "PubChem BioAssay AID1850", "about": "(Southern Research Specialized Biocontainment Screening …, 2009)", "note": "Out of some 310,000 compounds screened, about 1,000 (0.32%) were called active. The list is a sample of the results. Results with a measured potency or affinity are listed apart. Values without a mark were called inactive. No rule for the calls is given here."}
{"test": "PhoP regulon inhibitors, Salmonella typhi PhoP promoter GFP reporter, confirmatory (AID 1850);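 also: 0% = induced wells with vehicle and 100% = uninduced wells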", "conditions": "fluorescence, 4 h, at 50 µM, hits give high values", "units": {"inhibition": "%"}}
{"smiles": "O=C(CSC1=NNC(c2ccccn2)S1)Nc1ccc(C(F)(F)F)cc1", "note": "(configuration not stated)", "inhibition": 3.27}
{"smiles": "Cc1cc(C)c2cc(C(=O)N3CCC(C(=O)c4ccc(F)cc4)CC3)[nH]c2c1", "inhibition": 2.06}
{"smiles": "O=C1c2ccccc2NC(c2ccccc2O)N1O", "note": "(configuration not stated)", "inhibition": -4.51}
{"smiles": "N/C(=N\\N=C/c1ccc(Br)cc1)N/N=C\\c1ccc(Br)cc1", "inhibition": -6.33}
{"smiles": "O=C(N/N=C\\c1ccc(F)cc1)c1ccc(F)cc1", "inhibition": 23.4}
{"smiles": "CC(=O)Nc1ccc2c(c1)nc1n2CCSC1", "inhibition": 11.9}
{"smiles": "Cc1cc(/C=C2\\C(=O)NC(=O)N(c3ccc(Cl)cc3)C2=O)c(C)n1-c1cccc(C(=O)O)c1", "inhibition": -15.1}
{"smiles": "Cc1ccc(/C=N/NC(=O)c2nnn(-c3nonc3N)c2CN(C)c2ccccc2)s1", "inhibition": 0.97}
{"smiles": "C/C(N=Nc1nc2ccccc2s1)=N\\Nc1ccccc1O", "inhibition": 16.1}
{"smiles": "Oc1ccccc1N=N/C(=N/Nc1ccccc1O)c1ccccc1", "inhibition": -5.08}
{"smiles": "O=C(Cn1nc(C(F)F)cc1C(F)F)NNC(=S)Nc1ccc(Cl)cc1", "inhibition": 8.04}
{"smiles": "O=C(Cn1nc(C(F)F)cc1C(F)F)NNC(=S)Nc1ccc(F)cc1", "inhibition": -9.87}
{"smiles": "COC1(OC)N=C(N)C2(C#N)C(c3ccccc3)NC(C)=CC12C#N", "note": "(configuration not stated)", "inhibition": 22.3}
{"smiles": "CC(Oc1ccc(Br)cc1)C(=O)N(C)CC(=O)Nc1ccc(N2CCOCC2)cc1", "note": "(configuration not stated)", "inhibition": -2.3}
{"smiles": "Cc1cc(N/N=C/c2ccccc2)nc(NCc2ccccc2)n1", "inhibition": -6.44}
{"smiles": "Cc1cc(N2CCCCC2)nc(NCc2ccccc2)n1", "inhibition": 5.84}
{"smiles": "Cc1cc(N2CCN(c3ccccc3)CC2)nc(NCc2ccccc2)n1", "inhibition": -4.52}
{"smiles": "CCCCNc1cc(C)nc(NCc2ccccc2)n1", "inhibition": 15.8}
{"smiles": "Cc1ccc(/C=N/Nc2cc(C)nc(NCc3ccccc3)n2)cc1", "inhibition": 8.63}
{"smiles": "Cc1cc(OC2CCCCC2)nc(NCc2ccccc2)n1", "inhibition": -3.41}
{"smiles": "Cc1cc(Nc2cccc(F)c2)nc(NCc2ccccc2)n1", "inhibition": -0.63}
{"smiles": "Cc1cc(Nc2ccccc2)nc(NCc2ccccc2)n1", "inhibition": -0.96}
{"smiles": "CCOc1ccc(S(=O)(=O)Nc2ccccc2C(=O)NCc2ccco2)cc1", "inhibition": -4.17}
{"smiles": "CCOCCCNC(=O)c1ccc(N(C)S(=O)(=O)c2ccc(OC)cc2)cc1", "inhibition": -7.69}
{"smiles": "CCCCCC(O)CCC(=O)NNC1=CC(=O)CC(C)(C)C1", "note": "(configuration not stated)", "inhibition": 5.33}
{"smiles": "CC(=O)NCCCC(=O)NN1C(=S)N(Cc2ccccc2)C(=O)C1CC(=O)Nc1cccc(C)c1", "note": "(configuration not stated)", "inhibition": -3.38}
{"smiles": "COc1ccc(CCNC(=O)c2ccc(OCC(=O)N3CCOCC3)c(OC)c2)cc1OC", "inhibition": 2.3}
{"smiles": "O=C(NC(=S)Nc1ccc(S(=O)(=O)Nc2nccs2)cc1)c1cccc(F)c1", "inhibition": 9.55}
{"smiles": "O=C(Nc1cccc(N=Cc2cc(Br)cc(Br)c2O)c1)c1ccco1", "inhibition": 18.1}
{"smiles": "O=C(Nc1cc(Br)c(O)c(Br)c1)c1cccc(NC(=O)c2ccco2)c1", "inhibition": -5.68}
{"smiles": "O=C(Nc1cccnc1)c1ccc(Br)c(S(=O)(=O)N2CCCC2)c1", "inhibition": 1.47}
{"smiles": "O=C(Nc1nnc(-c2ccco2)o1)c1ccc(Cl)cc1", "inhibition": 0.38}
{"smiles": "O=C(Nc1nnc(-c2ccccn2)o1)c1cccc(Br)c1", "inhibition": 3.24}
{"smiles": "Cc1cccc(C(=O)Nc2nnc(-c3ccco3)o2)c1", "inhibition": -1.28}
{"smiles": "O=C(Nc1nnc(-c2ccccn2)o1)c1ccc(Br)cc1", "inhibition": -1.87}
{"smiles": "Cc1cccc(CC(=O)N2CCC(n3nccc3NC(=O)C3CC3)CC2)c1", "inhibition": -7.5}
{"smiles": "O=C(NCc1ccccc1)c1nc(-c2cccs2)no1", "inhibition": -1.19}
{"smiles": "CN(Cc1ccon1)C(=O)C1CCC(=O)N(Cc2ccc(Cl)cc2)C1", "note": "(configuration not stated)", "inhibition": -14.1}
{"smiles": "Cc1cc(C(=O)CC#N)c(C)n1-c1ccc(OC(F)F)cc1", "inhibition": -0.727}
{"smiles": "O=C(C[n+]1ccc2ccccc2c1)c1cccc2ccccc12", "inhibition": -0.15}
{"smiles": "Cc1ccc(S(=O)(=O)NNC(=O)c2sc(=S)n(C)c2C)cc1", "inhibition": -24.1}
{"smiles": "Cc1ccc(N2C(=O)C3C4C=CC(CNC(=S)N5CCN(c6ccccn6)CC5)(O4)C3C2=O)cc1", "note": "(configuration not stated)", "inhibition": 5.6}
{"smiles": "COc1ccc(/C=N\\NC(=O)c2cccc(F)c2)cc1COc1ccccc1", "inhibition": -7.03}
{"smiles": "CC1=C(C(=O)O)N2C(=O)C(NC(=O)c3ccn(C)n3)C2SC1", "note": "(configuration not stated)", "inhibition": 7.91}
{"smiles": "C=CC1=C(C(=O)O)N2C(=O)C(NC(=O)Cc3ccccc3)C2SC1", "note": "(configuration not stated)", "inhibition": -5.97}
{"smiles": "C[C@H]1[C@H](NC(=O)C(=NOC(C)(C)C(=O)O)c2csc(N)n2)C(=O)N1S(=O)(=O)O", "inhibition": 1.3}
{"smiles": "CC1=C(C(=O)O)N2C(=O)C(NC(=O)CCCC(=O)O)C2SC1", "note": "(configuration not stated)", "inhibition": 10.9}
{"smiles": "O=C(O)C[C@H]1c2ccccc2S(=O)(=O)N1c1ccccc1", "inhibition": -12.5}
{"smiles": "Cc1nn(Cc2noc(C(=O)NCc3ccc(F)cc3)n2)c(C)c1Br", "inhibition": 5.51}
{"smiles": "O=C(CCc1nnc(Cc2cccc(C(F)(F)F)c2)o1)NC1CC1", "inhibition": 2.17}
{"smiles": "COc1ccc(N(CC(=O)Nc2ccccc2C(=O)NCCc2ccccc2)S(C)(=O)=O)cc1OC", "inhibition": -12.9}
{"smiles": "CC(=O)Nc1ccc(S(=O)(=O)Oc2ccccc2N2C(=O)C3C4CCC(C4)C3C2=O)cc1", "note": "(configuration not stated)", "inhibition": 1.86}
{"smiles": "COc1ccc(N(CC(=O)NC2CC3CCC2C3)S(=O)(=O)c2ccc(C)cc2)cc1", "note": "(configuration not stated)", "inhibition": -6.68}
{"smiles": "CN(C)CCCNc1ccc(-c2n[nH]c(=O)c3ccccc23)cc1[N+](=O)[O-]", "inhibition": -4.76}
{"smiles": "Cc1ccc2nc(C)c(Cl)c(=O)n2c1", "inhibition": -9.57}
{"smiles": "COc1ccc(CCNC(=O)CCCCC(=O)NCCc2ccc(OC)cc2)cc1", "inhibition": -3.5}
{"smiles": "O=S(=O)(NC1CCCCCC1)c1cccc2cccnc12", "inhibition": 5.87}
{"smiles": "COc1ccc(C(=O)O/N=C(/c2ccccc2)c2ccncc2)cc1OC", "inhibition": -4.7}
{"smiles": "O=c1cc(-c2ccc(O)cc2)oc2cc(O)cc(O)c12", "inhibition": 1.38}
{"smiles": "COc1c(O)c(O)c2oc(-c3ccccc3)cc(=O)c2c1OC", "inhibition": 9.73}
{"smiles": "CCOC(=O)CC1(C)OCC(C[N+]2(C)CCCCC2)O1", "note": "(configuration not stated)", "inhibition": 5.82}
{"smiles": "COC(=O)[C@@H]1C[C@@]2(O)[C@H](O)[C@H](O)[C@H](O)C[C@H]2N1Cc1ccc(-c2ccccc2)cc1", "inhibition": -7.22}
{"smiles": "COC(=O)c1ccc2c(=O)n(Cc3ccc(C(=O)NCCCN4CCC(C)CC4)cc3)c(=S)[nH]c2c1", "inhibition": 2.98}
{"smiles": "CC1CCN(CCNC(=O)c2ccc3c(=O)n(Cc4ccc(Cl)cc4)c(=S)[nH]c3c2)CC1", "inhibition": 4.39}
{"smiles": "COc1ccc(S(=O)(=O)NN(C)c2ncc(C(F)(F)F)cc2Cl)cc1", "inhibition": 2.03}
{"smiles": "CC(=O)NCCC(=O)NCC1(N(C)Cc2ccccc2)Cc2ccccc2C1", "inhibition": -1.56}
{"smiles": "c1ccc(-c2cc(N3CCCCC3)nc(-c3ccccc3)n2)cc1", "inhibition": 5.32}
{"smiles": "CO[C@@]12[C@H](COC(N)=O)C3=C(C(=O)C(C)=C(N)C3=O)N1C[C@@H]1N[C@@H]12", "inhibition": 6.71}
{"smiles": "O=C(ONC1=NCCCCC1)c1cccc([N+](=O)[O-])c1", "inhibition": -5.28}
{"smiles": "Cc1ccnc(-n2c(C)nc3ccccc3c2=O)c1", "inhibition": -16}
{"smiles": "O=C(NC1CC2CCCC(C1)N2C(=O)Nc1ccccc1)c1ccccc1", "note": "(configuration not stated)", "inhibition": -0.41}
{"smiles": "COc1cc(C)c(CN2CCC(n3nccc3NC(=O)C3CCOC3)CC2)cc1C", "note": "(configuration not stated)", "inhibition": -6.02}
{"smiles": "CC(C)N1CC(C(=O)Nc2ccc(C#N)cc2)CC1=O", "note": "(configuration not stated)", "inhibition": -2.49}
{"smiles": "Cc1cc(Cl)ccc1OCC(=O)n1cc(C(=O)c2cc(Cl)ccc2O)cn1", "inhibition": -8.17}
{"smiles": "Cc1ncc(CC(=O)n2cc(C(=O)c3cc(F)ccc3O)cn2)s1", "inhibition": 23.5}
{"smiles": "O=C(NCCc1ccccc1)c1nccc2ccccc12", "inhibition": 3.49}
{"smiles": "COCCC(=O)N1CCC(Oc2ccc(C(=O)N3CCC[C@H]3CO)cc2)CC1", "inhibition": -1.9}
{"smiles": "CCOC(=O)C1CCCN(C2CCN(Cc3nc(Cc4ccccc4)no3)CC2)C1", "note": "(configuration not stated)", "inhibition": -4.46}
{"smiles": "CS(=O)(=O)c1ccc(C(=O)NCc2ccccc2F)cc1", "inhibition": 2.01}
{"smiles": "O=C(O)c1cc(S(=O)(=O)NC(CO)C(O)c2ccc([N+](=O)[O-])cc2)ccc1Br", "note": "(configuration not stated)", "inhibition": 5.04}
{"smiles": "Cc1ccc(NC(=S)NC(CO)C(O)c2ccc([N+](=O)[O-])cc2)cc1", "note": "(configuration not stated)", "inhibition": 8.81}
{"smiles": "CS(=O)(=O)c1ccc(C(=O)NC(Cc2ccccc2)c2ccccc2)cc1", "note": "(configuration not stated)", "inhibition": 2.4}
{"smiles": "Cc1ccc(-n2nc(C(=O)NN)c(C)c(C#N)c2=O)cc1Cl", "inhibition": -0.01}
{"smiles": "CCOC(=O)N1CCC(NC(=O)c2ccccc2C(=O)O)CC1", "inhibition": 2.93}
{"smiles": "CCN(CC)S(=O)(=O)c1ccc(C)c(NC(=O)COc2ccc3c(C)cc(=O)oc3c2)c1", "inhibition": -6.3}
{"smiles": "CCCn1nnc(NC(=O)c2ccc([N+](=O)[O-])cc2Cl)n1", "inhibition": -8.6}
{"smiles": "Fc1ccc(-c2nc3ccccn3c2NCc2ccc3c(c2)OCO3)cc1", "inhibition": -6.33}
{"smiles": "Cc1ccc(CNC(=O)C(=O)NCCC2=CCCCC2)cc1", "inhibition": -20.6}
{"smiles": "Clc1ccc(CNCCC2=CCCCC2)cc1", "inhibition": -4.93}
{"smiles": "O=C(NCCC1=CCCCC1)C(=O)NCc1ccccc1", "inhibition": -1.97}
{"smiles": "Cc1ccc(NC(=S)NCCC2=CCCCC2)cc1", "inhibition": -0.73}
{"smiles": "CC(C)[C@H](NC(=O)c1ccccc1Cl)C(=O)OCc1cc([N+](=O)[O-])cc2c1OCOC2", "inhibition": -4.37}
